Where a structure was tested more than once in an assay, its records may differ in their call. Activity calls are given as the source filed them. Rule for the calls: active = hit-call score of the fitted dose curve at least 0.9, where 1 is the maximum; inactive = score below 0.9.
The compounds below were run on TIMP1, TIMP1 (gene 7076) (assay: LTEA_HepaRG_TIMP1: Life Technologies and Expression Analysis (LTEA) Assay for TIMP1 using HepaRG (AID 2283534;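 for outcome: TaqMan qRT-PCR signal normalized to ACTB GAPDH and POLR2A housekeeping genes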)). Conditions: mRNA level, 48 h; actives raise or lower the signal.
Protocol: LTEA_HepaRG is a cell based, multiplexed-readout assay that uses HepaRG, a human liver cell line, with measurements taken at 48 hours after chemical dosing on a 96-well plate.LTEA_HepaRG_TIMP1 is one of 102 assay component(s) measured in the LTEA HepaRG cell culture assay. It is a marker of Cell proliferation, survival, death.Data from the assay component LTEA_HepaRG_TIMP1 was analyzed into 1 endpoint. This assay endpoint, LTEA_HepaRG_TIMP1, was analyzed with bidirectional fitting relative to DMSO as the negative control and baseline of activity. Using a type of inducible reporter, measures of mRNA induction for gain or loss-of-signal activity can be used to understand regulation of transcription factor activity. To generalize the intended target to other relatable targets, this assay endpoint is annotated to the protease inhibitor intended target family, where the subfamily is metalloproteinase inhibitor.
A total of 1060 chemcials from the ToxCast library were tested in eight-point concentration-response experiments. Cell culture and cytotoxicity assays were conducted at Thermo Fisher Scientific's Custom Services facility (Madison, WI). A single lot of human HepaRG cells (Thermo Fisher Scientific, Frederick, MD) was used for the cell culture experiments. 96-well format collagen type I coated plates of human HepaRG cells were prepared using established methods. Briefly, cryopreserved HepaRG cells were thawed, plated at a density of approximately 100,000 cells/well in HepaRG Thaw, Plate, and General Purpose media (HPRG770, Thermo Fisher Scientific), and incubated for 48 hours. 0.5% DMSO was selected as vehicle control to balance the requisite need of DMSO in HepaRG cultures to maintain differentiation (for example, baseline metabolism, proportions of hepatocytes vs. cholangiocytes), while enabling further hepatic receptor pathway activation (for example, PXR and CAR) in response to chemical exposure. 48 hours after plating, the culture medium was replaced with HepaRG Serum-Free Incudtion Media. Cells were exposed to each test chemical in duplicate and maintained in CO2 incubators for another 48 hours. Chemical plates were thawed to room temperature and 200x concentrations of treatment groups were prepared. 8-point conentration-reponse curves were made with the highest exposure at 100 uM, followed by half-log dilutions, all in 0.5% DMSO. Each test plate contained variouse controls, induction positive controls (1mM phenobarbital), cytotoxicity positive controls ([…] aflatoxin B1), vehicle controls (0.5% DMSO), and total lysis controls (0.5% DMSO). Cell morphology images were taken using an Essen IncuCyte FLR automated microscope, with six 96-well plates imaged in about 24 minutes. Images were captured and exported and JPEG files. Spent culture media was transfered to black-well plates for the LDH assay, and remaining media was sorted at -80 C for later use. Cells were treated with RLT buffer and frozen until shipped for gene expression analysis. Total RNA was isolated from the cell suspension in 75 uL of Buffer RLT (Qiagen, Germantown, MD 20874) by Quintiles/Expression Analysis (Durham, NC) using a custom isolation procedure. Total RNA from each plate well was transferred to a preamplification plate. Fluidigm's 96.96 Dynamic ArrayTM (Fluidigm, Amsterdam, the Netherlands) technology was used for gene expression analyses by quantitative reverse transcription polymerase chain reaction (qRT-PCR, performed by Quintiles/Expression Analysis, Durham, NC)89. Standard TaqManTM Assays (Applied Biosystems/ThermoFisher Scientific, Foster City, CA) were used to assess the expression of 93 genes selected based on their selectivity and sensitivity to important hepatic receptors known to be modulated by environmental chemicals; importance in human hepatocyte functionality; and hepatotoxicity. […]

Compound | outcome | AC50
CCCCOC(=O)[C@@H](C)Oc1ccc(Oc2ccc(C(F)(F)F)cn2)cc1 | inactive | 
CCOC(=O)COc1cc(-n2ncc(C(F)(F)F)c(C)c2=O)c(F)cc1Cl | inactive | 
CCCCC(CC)COC(=O)c1ccccc1C(=O)O (stereo not given) | inactive | 
CC(C)CCCCCCc1ccc(O)cc1 | inactive | 
CCCCCCC(C)OC(=O)COc1nc(F)c(Cl)c(N)c1Cl (stereo not given) | inactive | 
C[C@]12CC[C@@H]3c4ccc(O)cc4C[C@@H](CCCCCCCCCS(=O)CCCC(F)(F)C(F)(F)F)[C@H]3[C@@H]1CC[C@@H]2O (stereo not given in full) | inactive | 
CCNc1nc(N)nc(Cl)n1 | inactive | 
O=C(Nc1ccc([N+](=O)[O-])cc1Cl)c1cc(Cl)ccc1O |  | 3.18 µM (active)
CCC(C)OC(=O)N1CCCCC1CCO (stereo not given) | inactive | 
CCOC(=O)NCCOc1ccc(Oc2ccccc2)cc1 | inactive | 
CCOC(=O)c1ccc(O)cc1 | inactive | 
CCCCOCCOCCOCc1cc2c(cc1CCC)OCO2 | inactive | 
C#CCOC(=O)[C@@H](C)Oc1ccc(Oc2ncc(Cl)cc2F)cc1 | inactive | 
COCCO | inactive | 
CCN(CC)C(=O)c1cccc(C)c1 | inactive | 
CC(=O)S[C@@H]1CC2=CC(=O)CC[C@]2(C)[C@H]2CC[C@@]3(C)[C@@H](CC[C@@]34CCC(=O)O4)[C@H]12 | inactive | 
C[C@]12C[C@H](O)[C@H]3[C@@H](CCC4=CC(=O)CC[C@@]43C)[C@@H]1CC[C@@H]2C(=O)CO | inactive | 
CCOC(=O)C(C)Oc1ccc(Oc2nc3ccc(Cl)cc3o2)cc1 (stereo not given) | inactive | 
COc1c(Cl)ccc(Cl)c1C(=O)O | inactive | 
Cc1nn(C)c(Oc2ccccc2)c1C=NOCc1ccc(C(=O)OC(C)(C)C)cc1 |  | 6.47 µM (active)

Compound | outcome | AC50
CSC(=O)c1cccc2nnsc12 | inactive | 
COC(=O)c1ccc(I)cc1S(=O)(=O)NC(=O)Nc1nc(C)nc(OC)n1 | inactive | 
N#CSCSc1nc2ccccc2s1 | inactive | 
CC(=O)[C@H]1CC[C@H]2[C@@H]3CCC4=CC(=O)CC[C@]4(C)[C@H]3CC[C@]12C |  | 22.2 µM (active)
CCCCOC(=O)C(C)Oc1ccc(Oc2ccc(C(F)(F)F)cn2)cc1 (stereo not given) | inactive | 
COC(=O)c1ccccc1C(=O)O | inactive | 
S=C(S)NCCNC(=S)S.[Mn+2].[S-]C([S-])=NCCN=C([S-])[S-].[Zn+2] | inactive | 6.38 µM (active)
O=C(O)C1(C(=O)Nc2ccc(Cl)cc2Cl)CC1 | inactive | 
O=C(O)c1ccccc1 | inactive | 
CCCCCOC(=O)COc1cc(N2C(=O)C3=C(CCCC3)C2=O)c(F)cc1Cl | inactive | 
O=C(c1ccc(O)cc1O)c1ccc(O)cc1O | inactive | 
CCCOC(=O)c1ccc(C(=O)OCCC)nc1 | inactive | 
CCCCC(CC)CN1C(=O)C2C3C=CC(C3)C2C1=O (stereo not given) | inactive | 
CC1(C)C(C=C(Cl)Cl)C1C(=O)OCc1cccc(Oc2ccccc2)c1 (stereo not given) | inactive | 
N[C@@H](Cc1cc(I)c(Oc2ccc(O)c(I)c2)c(I)c1)C(=O)O | inactive | 
CC(C)(c1ccc(O)cc1)c1ccc(O)cc1 | inactive | 
CCCN(CCC)c1c([N+](=O)[O-])cc(C(F)(F)F)c(N)c1[N+](=O)[O-] | inactive | 
S=C([S-])NCCNC(=S)[S-].[Mn+2] | inactive | 
CCCN(CCC)C(=O)SCC | inactive | 
